Test results as given in PubChem BioAssay (NCI).
“And” between values parts separate entries of the source, which are not always exact repeats. Equal values may be shown once. This is part of a sample that, as a whole, favours compounds with a hit. Of some 83,000 tested, about 20% had one in any assay.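 Plates (96-well) were seeded with cells, treated with compound at one concentration, and incubated for 48 hours before percent growth was determined.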 The source made the active and inactive calls. The calls were made as follows: active = growth percent below 10; inactive = the rest. Where a SMILES comes first, the peptide text is derived from it.

Tests used:
Test in all cases: NCI-60 one-dose screen, 48 h (100 = growth as untreated, 0 = no growth, -100 = all killed)
Settings in all cases: 10 µM unless noted
DU-145 prostate = system: DU-145 prostate
K-562 leukemia = system: K-562 leukemia
MALME-3M melanoma = system: MALME-3M melanoma
MDA-MB-231 breast = system: MDA-MB-231 breast
RXF 393 renal = system: RXF 393 renal
SF-268 CNS = system: SF-268 CNS
SF-295 CNS = system: SF-295 CNS
SF-539 CNS = system: SF-539 CNS
UACC-257 melanoma = system: UACC-257 melanoma
M14 melanoma = system: M14 melanoma
HCT-15 colon = system: HCT-15 colon
HT29 colon = system: HT29 colon
SNB-75 CNS = system: SNB-75 CNS
SNB-19 CNS = system: SNB-19 CNS
U251 CNS = system: U251 CNS
PC-3 prostate = system: PC-3 prostate
UACC-62 melanoma = system: UACC-62 melanoma
LOX IMVI melanoma = system: LOX IMVI melanoma
SK-MEL-28 melanoma = system: SK-MEL-28 melanoma
SK-MEL-5 melanoma = system: SK-MEL-5 melanoma

Measured: growth

O=C(O)/C=C\C(=O)Nc1cccc2ccccc12
inactive: DU-145 prostate 109% and 123% | K-562 leukemia 110% and 94% | MALME-3M melanoma 116% and 119% | MDA-MB-231 breast 85.1% and 107% | RXF 393 renal 113% and 132% | SF-268 CNS 78.6% and 107% | SF-295 CNS 117% and 104% | SF-539 CNS 89.2% and 110% | UACC-257 melanoma 95.1% and 101% | M14 melanoma 99.6% and 96.8% | HCT-15 colon 102% and 96.9% | HT29 colon 98.1% and 110% | SNB-75 CNS 70% and 83% | SNB-19 CNS 104% and 100% | U251 CNS 94.2% and 102% | PC-3 prostate 103% and 93.6% | UACC-62 melanoma 99.8% and 79.8% | LOX IMVI melanoma 102% and 104% | SK-MEL-28 melanoma 101% and 116%

COc1ccc(N/C=C/C2=[N+](C)c3ccccc3C2(C)C)c(OC)c1
inactive: DU-145 prostate 102% | K-562 leukemia 103% | MALME-3M melanoma 85.5% | MDA-MB-231 breast 85.2% | RXF 393 renal 97.4% | SF-268 CNS 95.6% | SF-295 CNS 86.2% | SF-539 CNS 102% | UACC-257 melanoma 99.5% | M14 melanoma 86.4% | HCT-15 colon 99.3% | HT29 colon 87.4% | SNB-75 CNS 89.5% | SNB-19 CNS 102% | U251 CNS 91.2% | PC-3 prostate 87.6% | SK-MEL-5 melanoma 90.9% | UACC-62 melanoma 92.9% | SK-MEL-28 melanoma 113%

CC[C@H](CC[C@@H](C)[C@H]1CC[C@H]2[C@@H]3CC=C4C[C@@H](O)CC[C@]4(C)[C@H]3CC[C@]12C)C(C)C
inactive: DU-145 prostate 114% and 103% | K-562 leukemia 106% | MALME-3M melanoma 106% and 104% | MDA-MB-231 breast 115% and 97.9% | RXF 393 renal 104% | SF-268 CNS 101% and 97.6% | SF-295 CNS 98.3% and 101% | SF-539 CNS 92.2% and 99.1% | UACC-257 melanoma 97.5% | M14 melanoma 103% and 106% | HCT-15 colon 80.9% and 102% | HT29 colon 101% and 109% | SNB-75 CNS 81.3% and 101% | SNB-19 CNS 99.5% and 98.1% | U251 CNS 90.3% and 104% | PC-3 prostate 106% and 98.2% | UACC-62 melanoma 96% and 101% | SK-MEL-28 melanoma 99.9% and 103%

CCc1cc(C)cc(O)c1
inactive: DU-145 prostate 122% | K-562 leukemia 100% | MALME-3M melanoma 112% | MDA-MB-231 breast 112% | RXF 393 renal 94.4% | SF-268 CNS 124% | SF-295 CNS 116% | SF-539 CNS 128% | UACC-257 melanoma 96.1% | M14 melanoma 103% | HCT-15 colon 111% | HT29 colon 99.4% | SNB-75 CNS 98% | SNB-19 CNS 103% | U251 CNS 96% | PC-3 prostate 97.1% | UACC-62 melanoma 108% | LOX IMVI melanoma 105% | SK-MEL-28 melanoma 111%

NC(Cc1ccccc1)C(=O)NC(Cc1ccccc1)C(=O)O (stereo not drawn) (H-Phe-Phe-OH; configuration not given here)
inactive: DU-145 prostate 111% and 106% | K-562 leukemia 97.9% and 114% | MALME-3M melanoma 99.4% | MDA-MB-231 breast 115% and 108% | RXF 393 renal 105% | SF-268 CNS 101% and 106% | SF-295 CNS 107% and 99.4% | SF-539 CNS 101% and 92.6% | UACC-257 melanoma 88.2% and 92.8% | M14 melanoma 103% and 97.1% | HCT-15 colon 106% and 98.3% | HT29 colon 101% and 104% | SNB-75 CNS 88.1% and 93.5% | SNB-19 CNS 94.5% and 100% | U251 CNS 99% and 94% | PC-3 prostate 95.2% and 90.6% | UACC-62 melanoma 104% | SK-MEL-28 melanoma 103% and 105%

O=C1OC(C(O)C(O)CO)C(O)=C1O (configuration not stated)
inactive: DU-145 prostate 115% | K-562 leukemia 99% and 90.4% | MALME-3M melanoma 94.2% | MDA-MB-231 breast 116% and 101% | RXF 393 renal 116% | SF-268 CNS 109% and 105% | SF-295 CNS 136% and 101% | SF-539 CNS 96.8% | UACC-257 melanoma 98.7% and 88.2% | M14 melanoma 96.9% and 100% | HCT-15 colon 99.8% and 100% | HT29 colon 102% and 96.4% | SNB-75 CNS 100% and 90.4% | SNB-19 CNS 100% and 98.4% | U251 CNS 104% and 92.5% | PC-3 prostate 93.2% and 85.3% | UACC-62 melanoma 103% and 99.8% | LOX IMVI melanoma 104% and 99.2% | SK-MEL-28 melanoma 118% and 107%
